Inconclusive results are not listed. A number with no mark means an inactive call. Calls of active or inactive are those of the source. The call rests on the fitted dose curve.
Assay: p53 small molecule agonists, cell-based qHTS assay with rat liver microsomes: qHTS cell viability counter screen (AID 1963580); further: nearly all actives have a fitted effect of over 45% in size
Settings: p53RE-bla HCT-116 + rat microsomes, ATP viability, 16 h; series mostly up to 66 µM; activity change, negative = cytotoxicity: at the top concentration
Text: National Center for Advancing Translational Sciences [NCATS]
Division of Preclinical Innovation [DPI]
U.S. Environmental Protection Agency [EPA]
National Institutes of Environmental Health Sciences [NIEHS]
National Toxicology Program [NTP]
U.S. Food and Drug Administration [FDA]
p53, a tumor suppressor protein, is activated following cellular insult, including DNA damage and other cellular stresses. The activation of p53 regulates cell fate by inducing DNA repair, cell cycle arrest, apoptosis, or cellular senescence. The activation of p53, therefore, is a good indicator of DNA damage and other cellular stresses. The CellSensor p53RE-bla HCT-116 cell line contains a stably integrated beta-lactamase reporter gene under control of the p53 response elements. The activation of the reporter gene under culture conditions can be detected by fluorescence intensity. This cell line was used to screen the Tox21 10K compound library in the condition of presence of rat liver microsomes and to identify agonists that activate the p53 signaling pathway after in vitro metabolic activation (Ooka et al., Archive of Toxicology 96:1975-1987, 2022). The cytotoxicity of the Tox21 compound library against the p53 RE-bla HCT-116 cell line was tested in parallel by measuring the intra cellular ATP content in the same wells.
Tox21 Assay Protocol Summary:
The p53RE-bla cells were dispensed at 4,000cells/3ul/well in 1536-well black-clear bottom plates. After the assay plates were incubated at 37 C, 5% CO2 incubator for 5 hours, 23 nL of compounds dissolved in DMSO, positive controls or DMSO only was transferred to the assay plate. Following compound addition, 3 uL of rat liver microsomes (Molecular Toxicology, Boone, NC) at final concentration of 0.5 mg/mL and 1uL of B-Nicotinamide adenine dinucleotide 2'-phosphate (NADPH) at final concentration of 0.5 mg/mL were transferred to the assay plate. The plates were incubated at 37 C for 16 hours. 1 uL of LiveBLAzer detection mixture was added to each well and the plates were incubated at room temperature in the dark for 2 h. Fluorescence intensity at 460 and 530 nm emission and 405 nm excitation were measured by an Envision plate reader. For cell viability readout that measures cytotoxicity, 4 ul/well of CellTiter-Glo reagent was added into the assay plates using a Flying Reagent Dispenser. After 30 min incubation at room temperature, the luminescence intensity in the plates was measured using a ViewLux plate reader.
With `O=[N+]([O-])c1c(Cl)c(Cl)cc(Cl)c1Cl` the Potency was 36.3 µM (active). In the case of `CN1CCc2cc3c(cc2C1O)OCO3` (stereo not given), the “activity change, negative = cytotoxicity” value is reported as 5.17%. With `O=C(O)c1ccccc1C(=O)Nc1cccc2ccccc12` the “activity change, negative = cytotoxicity” value was 16.1%. In the case of `Cc1cc(C)c(C(=O)P(=O)(c2ccccc2)c2ccccc2)c(C)c1`, the “activity change, negative = cytotoxicity” value is reported as -28.5%. For `CC(C)(c1ccc(O)c(-c2ccccc2)c1)c1ccc(O)c(-c2ccccc2)c1`, the Potency was 20.4 µM (active). For `CC(N)=S`, the “activity change, negative = cytotoxicity” value was -5.38%. In the case of `O=CCCl`, the “activity change, negative = cytotoxicity” value is reported as -3.06%. For `CC(=O)[O-].CC(=O)[O-].[Hg+2]`, the Potency was 16.2 µM (active). For `O=c1oc2ccccc2c(O)c1Cc1c(O)c2ccccc2oc1=O`, the “activity change, negative = cytotoxicity” value was -0.654% [at 30.3 µM]. In the case of `CNC(=O)Oc1cc(C)c(N(C)C)c(C)c1`, the “activity change, negative = cytotoxicity” value is reported as -1.57%. With `CC1=C2C[C@H]3[C@@H](CC=C4C[C@@H](O)CC[C@@]43C)[C@@H]2CC[C@]12O[C@@H]1C[C@H](C)CN[C@H]1[C@H]2C` the “activity change, negative = cytotoxicity” value was 1.6% [at 30.3 µM]. For `Oc1ccc(I)cc1`, the “activity change, negative = cytotoxicity” value was 3.14%. In the case of `CN(C)C(=O)Oc1cc(OC(=O)N(C)C)cc(C(O)CNC(C)(C)C)c1` (stereo not given), the “activity change, negative = cytotoxicity” value is reported as -4.14% [at 30.3 µM]. In the case of `CCOC(=O)c1cn2nc(OP(=S)(OCC)OCC)cc2nc1C`, the “activity change, negative = cytotoxicity” value is reported as -9.82%. With `CC(C)CP(=S)(S)CC(C)C` the “activity change, negative = cytotoxicity” value was -15%. In the case of `CC1(c2ccc(Oc3ccccc3)cc2)OC(=O)N(Nc2ccccc2)C1=O` (stereo not given), the “activity change, negative = cytotoxicity” value is reported as -16.9%. In the case of `CNC(=O)O/N=C(\C)C(C)S(C)(=O)=O` (stereo not given), the “activity change, negative = cytotoxicity” value is reported as -11.6% [at 623 µM]. With `CC/C(=N\OC/C=C/Cl)C1=C(O)CC(C2CCOCC2)CC1=O` (stereo not given) the “activity change, negative = cytotoxicity” value was 1.67%. For `C=C(Cl)CSC(=S)N(CC)CC`, the “activity change, negative = cytotoxicity” value was -18.6%. In the case of `O=C(C(Cl)(Cl)Cl)C(Cl)(Cl)Cl`, the “activity change, negative = cytotoxicity” value is reported as 6.64%. In the case of `Cn1sc(Cl)cc1=O`, the “activity change, negative = cytotoxicity” value is reported as 0.915%. With `c1ccc(OCC2CO2)cc1` (stereo not given) the “activity change, negative = cytotoxicity” value was 5.55%. With `CC(CCc1ccccc1)NC(C)C(O)c1ccc(O)cc1` (stereo not given) the “activity change, negative = cytotoxicity” value was 1.78% [at 30.3 µM]. For `CCSC(=O)N(CC)C1CCCCC1`, the “activity change, negative = cytotoxicity” value was 0.0212%. In the case of `CC(=O)C(Cl)C(=O)N(C)C` (stereo not given), the “activity change, negative = cytotoxicity” value is reported as -0.607%. With `CC(C)CCCCCCCOP(=O)(Oc1ccccc1)Oc1ccccc1` the “activity change, negative = cytotoxicity” value was -1.13%. With `FC(F)C(F)(F)OCC(Cn1cncn1)c1ccc(Cl)cc1Cl` (stereo not given) the “activity change, negative = cytotoxicity” value was -5.32%. For `COc1cc(CC(C)N)cc(OC)c1OC` (stereo not given), the “activity change, negative = cytotoxicity” value was -32%. With `CC(C)[C@H](C(=O)OC(C#N)c1cccc(Oc2ccccc2)c1)c1ccc(OC(F)F)cc1` (stereo not given in full) the “activity change, negative = cytotoxicity” value was -17%. For `CC(=O)NNc1ccccc1`, the “activity change, negative = cytotoxicity” value was 5.06%. With `Cc1cc(C)cc(OP(=O)(Oc2cc(C)cc(C)c2)Oc2cc(C)cc(C)c2)c1` the “activity change, negative = cytotoxicity” value was -6.61%. For `O=c1oc2ccccc2c(O)c1C1CCCc2ccccc21` (stereo not given), the “activity change, negative = cytotoxicity” value was 1.65%. In the case of `CCC1(c2cnc[nH]2)Cc2ccccc2C1`, the “activity change, negative = cytotoxicity” value is reported as -2.05% [at 30.3 µM]. In the case of `N#CCCSCCC#N`, the “activity change, negative = cytotoxicity” value is reported as -1.16%. With `COc1ccc2c(c1OC)CN1CCc3cc4c(cc3C1C2)OCO4` (stereo not given) the “activity change, negative = cytotoxicity” value was 0.171% [at 30.3 µM]. For `CC(O)CCl` (stereo not given), the “activity change, negative = cytotoxicity” value was 0.566%. For `Cc1ccc(OP(=O)(Oc2ccccc2)Oc2ccccc2)cc1`, the “activity change, negative = cytotoxicity” value was -0.974%. With `CC(C)(C)c1cc([N+](=O)[O-])cc(C(C)(C)C)c1O` the “activity change, negative = cytotoxicity” value was -2.25%. With `ClCCCCCCCl` the “activity change, negative = cytotoxicity” value was 18.6%. With `CN(CCCC(O)c1cccnc1)N=O` (stereo not given) the “activity change, negative = cytotoxicity” value was -1.3%.

From PubChem BioAssay (Tox21)
On the % scale 0 is the no-effect control and ±100 the full control effect; potency means the concentration at half of the fitted maximal effect.
